# About 83,000 compounds went through this panel and 20% of them were active in at least one assay; those are over-represented in the sample as a whole.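 Cell lines were cultured in 96-well plates, exposed to a single compound concentration, and assessed for percent growth 48 hours later.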 Unmarked numbers belong to inactive results. The source made the active and inactive calls. The calls were made as follows: active = growth percent below 10; inactive = the rest.
# Experiments:
# Assay in all cases: NCI-60 one-dose screen, 48 h (100 = growth as untreated, 0 = no growth, -100 = all killed)
# Details in all cases: 10 µM unless noted
# NCI-H23 lung = system: NCI-H23 lung
# NCI-H226 lung = system: NCI-H226 lung
# NCI-H322M lung = system: NCI-H322M lung
# HOP-62 NSCLC = system: HOP-62 NSCLC
# NCI-H460 lung = system: NCI-H460 lung
# HOP-92 NSCLC = system: HOP-92 NSCLC
# NCI-H522 lung = system: NCI-H522 lung
# A549/ATCC NSCLC = system: A549/ATCC NSCLC
# 786-0 renal = system: 786-0 renal
# COLO 205 colon = system: COLO 205 colon
# DU-145 prostate = system: DU-145 prostate
# K-562 leukemia = system: K-562 leukemia
# MALME-3M melanoma = system: MALME-3M melanoma
# MDA-MB-231 breast = system: MDA-MB-231 breast
# RXF 393 renal = system: RXF 393 renal
# SF-268 CNS = system: SF-268 CNS
# SF-295 CNS = system: SF-295 CNS
# SF-539 CNS = system: SF-539 CNS
# UACC-257 melanoma = system: UACC-257 melanoma
# M14 melanoma = system: M14 melanoma
Compound,growth (NCI-H23 lung),growth (NCI-H226 lung),growth (NCI-H322M lung),growth (HOP-62 NSCLC),growth (NCI-H460 lung),growth (HOP-92 NSCLC),growth (NCI-H522 lung),growth (A549/ATCC NSCLC),growth (786-0 renal),growth (COLO 205 colon),growth (DU-145 prostate),growth (K-562 leukemia),growth (MALME-3M melanoma),growth (MDA-MB-231 breast),growth (RXF 393 renal),growth (SF-268 CNS),growth (SF-295 CNS),growth (SF-539 CNS),growth (UACC-257 melanoma),growth (M14 melanoma)
NS(=O)(=O)c1cccc(Nc2nc(SCC(=O)c3ccc(Cl)cc3)nc3c2CCC3)c1,75.1%,87.7%,97.1%,76.3%,97.6%,63.3%,95.6%,91.7%,82.5%,109%,97.6%,90.2%,96.4%,92.5%,82.2%,82.8%,93.1%,88.3%,104%,101%
CN(C)CCCOc1ccc(C(=C(c2ccccc2)C2CCCC2)c2ccc(OCCCN(C)C)cc2)cc1,-78.8% (active),-67.5% (active),-97% (active),-72.6% (active),-62.6% (active),-76.3% (active),-89.8% (active),-79.2% (active),-80.4% (active),-76.2% (active),-99% (active),-4.67% (active),-89.6% (active),-86.4% (active),-83.1% (active),-81.9% (active),-82% (active),-89.4% (active),-88.7% (active),-80.7% (active)
CC1CC(=O)C2=C(C1)Nc1ccc(Br)cc1CC2c1c[nH]c2ccc(Br)cc12 (stereo not given),66.8%,65.5%,70.9%,65.2%,34.5%,76.6%,18.4%,42.3%,51.2%,66.2%,71.6%,21.6%,59.3%,68.8%,69%,67.8%,4.8% (active),54.8%,67.9%,29%
COc1cccc2c1[C@H](OC)[C@]13O[C@@]1(C2=O)[C@H](O)[C@H](C)[C@@](O)(C(=O)[C@@H]1O[C@H]1C)[C@@H]3O,-63.9% (active),-54.4% (active),1.69% (active),-26% (active),-33.2% (active),-16.8% (active),-31.9% (active),-16.7% (active),-16.9% (active),-44.9% (active),-20.6% (active),-27% (active),-56.7% (active),-1.86% (active),-77.3% (active),-24.7% (active),-21.8% (active),-29% (active),-28.3% (active),-89.7% (active)
Cn1cc(-c2cc3ncnc(Nc4ccc(NC(=O)Nc5cc(C(C)(C)C)on5)cc4)c3s2)cn1,29.4%,30.7%,57.4%,62.7%,42.6%,22.5%,32.5%,31.6%,3.44% (active),12.9%,47.8%,8.65% (active),17.3%,28%,-5.22% (active),45.5%,-37.8% (active),-47.8% (active),25.3%,11.6%
COc1ccccc1/C=C/C(=O)c1nnn(-c2ccc(F)cc2)c1C,42.9%,53.1%,70.6%,72.2%,28.4%,72.9%,54%,41.7%,84.5%,72.4%,3.67% (active),8.81% (active),70.6%,65.6%,40.7%,66.2%,64.3%,20.7%,71.3%,62.3%
NC1[C@H]2CN(c3cnc(C(=O)Nc4cc(F)cc5cccnc45)cn3)C[C@@H]12 (stereo not given in full),84.5%,85.1%,6.79% (active),82.4%,92.1%,24.8%,46.6%,92.1%,75.2%,18.5%,76.4%,15%,57.5%,47.8%,70.6%,87.5%,96.4%,76.9%,97.7%,79.3%

# Source: PubChem BioAssay (NCI)
